# The supplement of paper PMC10646978
# ± gives the standard deviation.
# How the values were obtained:
# Settings in all cases: modulator concentration 10 µM
# [1] = system: RAW-Dual (murine macrophage reporter line); assay: NF-kB reporter (SEAP) activity fold change vs agonist alone; higher = enhanced NF-kB activity
# Summary of the method: (§1)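 Overnight stimulation with a PRR agonist followed pre-incubation for 1 hour at 37 °C with compound at 10 μM final. This was done in RAW-Dual murine macrophage reporter cells seeded at 50 000 per well in 384-well plates. NF-κB (SEAP, QUANTI-Blue absorbance at 620 nm) and IRF (Lucia luciferase, QUANTI-Luc luminescence) were read from the supernatant. Each reporter's fold change relative to the mean agonist-only control on the same plate was averaged over replicate plates.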
# [2] = system: RAW-Dual (murine macrophage reporter line); assay: IRF reporter (Lucia luciferase) activity fold change vs agonist alone; higher = enhanced IRF activity
# Summary of the method: as §1
# [3] = system: RAW-Dual (murine macrophage reporter line); assay: viability score (confluency relative to resting cells, overnight) (fraction); higher = more viable, active = viable (0.7 or more)
# Summary of the method: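 RAW-Dual macrophages in 384-well plates were incubated overnight with compound, final concentration 10 μM. Confluency images from IncuCyte were processed in IncuCyte software into two masks covering all imaged wells. The viability score is each well's confluency relative to resting cells, and a compound met the cutoff when both masks exceeded 70% of resting cells.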
# [4] = agonist: CpG ODN 1826 0.5 ug/mL
Compound,"NF-kB reporter [1, 4]",NF-kB reporter ([1]; agonist: LPS 0.1 ug/mL),NF-kB reporter ([1]; agonist: MPLA […]),IRF reporter ([2]; agonist: 3'3'-cGAMP 10 ug/mL),IRF reporter ([2]; agonist: LPS 0.1 ug/mL),IRF reporter ([2]; agonist: MPLA […]),viability score [3]
CC1CC(OC(=O)C(O)c2ccccc2)CC(C)(C)C1 (stereo not given),0.872 ± 0.037,1.02 ± 0.11,1.11 ± 0.18,1 ± 0.051,1.25 ± 0.25,1.48 ± 0.5,1.01 (active)
CCN(CC)c1ccc(NC(=O)C(C)(C)C)cc1,0.969 ± 0.075,1.02 ± 0.075,0.98 ± 0.12,0.901 ± 0.074,1.22 ± 0.17,1.36 ± 0.25,1.04 (active)
CCOC(=O)c1ncn2c1CN(C)C(=O)c1cc(F)ccc1-2,1.26 ± 0.22,1.03 ± 0.28,0.975 ± 0.058,0.912 ± 0.029,1.2 ± 0.27,1.16 ± 0.088,0.995 (active)
O=C(CCCn1nc(-c2ccc(F)cc2)ccc1=O)Nc1cc(Cl)ccc1Cl,1.01 ± 0.16,1.06 ± 0.091,0.989 ± 0.11,1.06 ± 0.066,1.03 ± 0.076,1.11 ± 0.18,1.02 (active)
Cc1oncc1CNC(=O)c1ccc(C(C)(C)C)cc1,1.18 ± 0.089,1.1 ± 0.083,1.07 ± 0.049,0.779 ± 0.039,1.01 ± 0.05,1.02 ± 0.099,0.996 (active)
Cc1cccc(OCCn2cc(C=Nn3cnnc3)c3ccccc32)c1,1.4 ± 0.11,1.12 ± 0.095,1.31 ± 0.13,0.992 ± 0.059,1.23 ± 0.11,1.5 ± 0.24,0.975 (active)
COc1ccccc1-c1noc(C2CN(S(=O)(=O)N(C)C)C2)n1,0.972 ± 0.051,0.982 ± 0.083,1.29 ± 0.09,1.02 ± 0.047,1.27 ± 0.26,1.54 ± 0.51,0.993 (active)
CC(C)CN(C[C@@H](O)[C@H](Cc1ccccc1)NC(=O)O[C@H]1CO[C@H]2OCC[C@H]21)S(=O)(=O)c1ccc(N)cc1.CCO,1.7 ± 0.13,1.11 ± 0.063,1.7 ± 0.042,0.998 ± 0.056,0.982 ± 0.12,1 ± 0.081,0.996 (active)
CC(CN1c2ccccc2Sc2ccccc21)N(C)C.Cl (stereo not given),0.789 ± 0.11,1.17 ± 0.29,0.96 ± 0.055,0.336 ± 0.024,1.16 ± 0.42,1.15 ± 0.091,0.389 (inactive)
COC(=O)C1=CN(CC2CCCO2)C=C(C(=O)OC)C1c1cccc(Br)c1 (stereo not given),0.886 ± 0.18,0.871 ± 0.088,0.944 ± 0.073,0.975 ± 0.037,1.21 ± 0.13,1.29 ± 0.13,1 (active)
CC(C)CC(C(=O)Nc1cccc(O)c1)N1C(=O)c2ccccc2C1=O (stereo not given),0.947 ± 0.076,1.04 ± 0.099,1.16 ± 0.083,1.04 ± 0.04,1.64 ± 0.15,1.63 ± 0.14,0.913 (active)
COC(=O)C1=C(C)NC(C)=C(C(=O)O[C@@H]2CCCN(Cc3ccccc3)C2)[C@@H]1c1cccc([N+](=O)[O-])c1.Cl,0.323 ± 0.024,0.587 ± 0.034,1.31 ± 0.036,0.31 ± 0.018,1.05 ± 0.12,1.25 ± 0.18,0.997 (active)
COc1ccc(C(NC(=O)c2ccccc2F)c2ccc(OC)cc2)cc1,1.03 ± 0.17,1.08 ± 0.093,1.01 ± 0.095,1 ± 0.032,1.21 ± 0.27,1.24 ± 0.16,1 (active)
COc1cc2c(cc1OC)C(=O)NC1(CCCC1)C2,1.24 ± 0.095,0.958 ± 0.073,0.959 ± 0.092,0.819 ± 0.05,0.872 ± 0.11,0.911 ± 0.17,1.02 (active)
OCCN(CCO)c1nc(N2CCCCC2)c2nc(N(CCO)CCO)nc(N3CCCCC3)c2n1,1.58 ± 0.22,1.39 ± 0.35,1.06 ± 0.07,0.502 ± 0.022,1.18 ± 0.18,1.28 ± 0.17,0.984 (active)
